Screening data: PubChem, The Scripps Research Institute Molecular Screening Center
hgDAF12 agonist – agonists of H. glycines DAF-12 nuclear receptor; HEK293 GAL4-hgDAF12 UAS-luciferase reporter, agonist luminescence; normalized to butyrate control; activation, % at 6.8 µM; hit rate 1.8% among 370,000; AID 687014;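 active = activation above a cutoff set at the mean of all screened compounds plus 3 SD, cut at about 10% in these data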;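 note: 0% = DMSO wells and 100% = sodium butyrate wells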
DAX1 inh-1 – inhibitors of human orphan nuclear receptor DAX1 (NR0B1) | P51843 | HEK293 Gal4-DAX1 luciferase reporter, luminescence | inhibition, % at 6.75 µM | hit rate 0.99% among 340,000 | AID 504766;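 active = inhibition above the mean over all tested compounds plus 3 SD, cut at about 4.2% in these data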;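 note: 0% = DAX1-transfected cells with DMSO and 100% = empty-vector control cells with DMSO; inhibition shows as a rise in luminescence from relieved DAX1 repression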
hcDAF12 agonist – H. contortus DAF-12 activation, primary screen; HEK293 hcDAF-12 lit1-tk-luc reporter, luminescence; 0% DMSO, 100% Δ7-dafachronic acid; activation, % at 6.8 µM; hit rate 1.4% among 370,000; AID 652067;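 active = activation above the mean of all tested compounds plus 3 SD, cut at about 5.5% in these data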;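 note: 100% = response to 3 µM Δ7-dafachronic acid high control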
DAX1 inh-2 – blocks DAX1 repression of SF-1 activated StAR promoter | HEK293T StAR-luciferase reporter, SF-1/DAX-1 repression relief | inhibition, % at 6.8 µM | hit rate 1.1% among 370,000 | AID 652010;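 active = inhibition above the mean over all tested compounds plus 3 SD, cut at about 3.6% in these data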;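 note: 0% = DAX-1 cells with DMSO and 100% = cells lacking DAX-1 with DMSO; higher inhibition means more luminescence from relief of DAX-1 repression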
ssDAF12 agonist – activates DAF-12 receptor from parasite S. stercoralis | HEK293 ssDAF-12/GRIP1 lit1-tk-luc reporter, luminescence; % of 3 µM dafachronic acid response | activation, % at 6.8 µM | hit rate 1% among 370,000;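 active = activation above the mean over all tested compounds plus 3 SD, cut at about 0.9% in these data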;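 note: 0% = DMSO-only wells and 100% = 3 µM delta7-dafachronic acid wells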
DAX1 conf – NR0B1 (human) inhibition, confirmation | shares compounds with DAX1 inh-2 | HEK293T StAR-promoter luciferase reporter, SF-1/DAX-1 repression | inhibition, % at 6.8 µM | hit rate 87% among 2,400 | AID 652134;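 active = inhibition above the average of every tested compound plus 3 SD, cut at about 3.8% in these data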;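 note: 0% = DAX-1 cells with DMSO and 100% = no DAX-1 control cells with DMSO; active compounds raise luminescence by relieving repression of the StAR reporter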
Target sequence (P51843 whole entry, looked up): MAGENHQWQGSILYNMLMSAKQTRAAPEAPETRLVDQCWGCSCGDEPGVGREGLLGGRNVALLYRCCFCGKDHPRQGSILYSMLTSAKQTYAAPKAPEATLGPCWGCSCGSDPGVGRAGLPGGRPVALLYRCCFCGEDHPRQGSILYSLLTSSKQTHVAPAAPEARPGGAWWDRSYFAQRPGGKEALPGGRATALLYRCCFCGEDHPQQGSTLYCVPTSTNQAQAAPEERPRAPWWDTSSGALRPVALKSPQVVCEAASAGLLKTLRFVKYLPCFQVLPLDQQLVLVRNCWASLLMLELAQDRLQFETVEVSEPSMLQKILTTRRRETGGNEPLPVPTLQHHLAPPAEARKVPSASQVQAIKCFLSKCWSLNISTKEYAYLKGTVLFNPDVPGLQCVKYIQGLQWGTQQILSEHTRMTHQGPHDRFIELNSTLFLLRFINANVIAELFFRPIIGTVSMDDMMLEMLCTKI
SF1 mutant ctr – counter-screen for DAX1 inhibitors: nonselective inhibitors with SF-1 AF2 mutant. HEK293 StAR-luciferase, luminescence. hit rate 78% among 2,400. inhibition, % at 6.8 µM. shares compounds with DAX1 inh-2. AID 652136;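 active = inhibition above the mean of all tested compounds plus 3 SD, cut at about 3% in these data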;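 note: 0% = DAX-1 transfected cells with DMSO and 100% = cells without DAX-1 with DMSO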
LXR ag – LXR-beta agonism as hcDAF-12 counter-screen; shares compounds with hcDAF12 agonist; HEK293 Gal4-LXR tk-luc reporter, luminescence, 24 h; normalized: DMSO 0%, positive control 100%; activation, % at 6.8 µM; 3,400 tested, under 10 active; AID 743027;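 active = mean percent activation of the reporter above a cutoff set as the average over tested compounds plus their standard deviation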
hcDAF12 ag – confirmation of H. contortus DAF-12 agonists; shares compounds with hcDAF12 agonist; HEK293 hcDAF-12 lit1-tk-luc reporter, luminescence; % of Δ7-dafachronic acid response; activation, % at 6.8 µM; hit rate 61% among 3,400; AID 743032;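 active = mean activation across triplicate tests above the threshold derived from the earlier primary screen, cut at about 5.5% in these data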;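 note: 0% = DMSO only wells and 100% = 3 µM Δ7-dafachronic acid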
hgDAF12 ag – confirmation of H. glycines DAF-12 agonists | HEK293 GAL4-hgDAF12 luciferase reporter, agonist mode; percent of butyrate response | shares compounds with hgDAF12 agonist | AID 743050 | hit rate 80% among 3,300 | activation, % at 6.8 µM;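 active = mean activation over triplicate wells above the hit cutoff derived from the earlier primary screen, cut at about 11% in these data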;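 note: 0% = DMSO low control and 100% = 2 mM sodium butyrate high control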
LXRb DAF12 ctr – LXR-beta agonism as DAF-12 counter-screen. HEK293 Gal4-LXR luciferase reporter, 24 h. 3,300 tested, under 10 active. shares compounds with hgDAF12 agonist. activation, % at 6.8 µM;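 active = mean activation of the triplicate above a set limit carried over from the primary screen, none filed active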
Starred values were filed as active, the others as inactive. Shown are actives, neighbours in structure and some others; about 4.1% of the full set was active somewhere.

Screening Cc1cc(C(=O)Nc2ccc(Br)cn2)sc1C returned hgDAF12 agonist 14*, DAX1 inh-1 2, hcDAF12 agonist 5.8*, DAX1 inh-2 6.3*, ssDAF12 agonist 0, DAX1 conf 13*, SF1 mutant ctr 8.6*, hgDAF12 ag 18* and LXRb DAF12 ctr 1.
`COC(=O)c1cc2c(c3c4cc(OC)ccc4n(S(=O)(=O)c4ccc(F)cc4)c13)C(=O)N(C)C2` gave hgDAF12 agonist -1, hcDAF12 agonist 3, DAX1 inh-2 0 and ssDAF12 agonist -1.
`COc1ccc2cc(CCC(C)=O)ccc2c1` gave hgDAF12 agonist 14*, DAX1 inh-1 3, hcDAF12 agonist 3, DAX1 inh-2 5.2*, ssDAF12 agonist 0, DAX1 conf 9.6*, SF1 mutant ctr 7.9*, hgDAF12 ag 16* and LXRb DAF12 ctr 1.
`Fc1ccc2nc(N3CCCC3)sc2c1` gave hgDAF12 agonist 28*, DAX1 inh-1 1, hcDAF12 agonist 5, DAX1 inh-2 5.2*, ssDAF12 agonist -1, DAX1 conf 7.9*, SF1 mutant ctr 5.0*, hgDAF12 ag 15* and LXRb DAF12 ctr 1.
O=C(N/N=C/c1ccc[nH]1)c1c[nH]c2ccccc12 was read as hgDAF12 agonist -1, DAX1 inh-1 1, hcDAF12 agonist 0, DAX1 inh-2 1 and ssDAF12 agonist 0.
For COC(=O)C1=C(C)N(Cc2cccc(C(F)(F)F)c2)C(=NCc2cc(OC)c(OC)c(OC)c2)NC1c1cccc(Cl)c1 (stereo not drawn) the results were hgDAF12 agonist -1, hcDAF12 agonist 2, DAX1 inh-2 1 and ssDAF12 agonist -1.
`Cc1ccccc1-c1cccc2c3c([nH]c12)[C@@H]1C[C@H]2[C@@H](C(=O)N1CC3)[C@H](C)ON2C` gave hgDAF12 agonist 2, hcDAF12 agonist 0, DAX1 inh-2 0 and ssDAF12 agonist 0.
Screening COc1ccc(-c2nc3c(s2)CN(S(C)(=O)=O)CC3)cc1OC returned hgDAF12 agonist 1, DAX1 inh-1 2, hcDAF12 agonist 1, DAX1 inh-2 0 and ssDAF12 agonist -1.
For COc1ccc(C(C#N)=Cc2ccc(OC)c(OC)c2)cc1 the results were hgDAF12 agonist 8, DAX1 inh-1 -1, hcDAF12 agonist -1, DAX1 inh-2 0 and ssDAF12 agonist -1.
Screening Oc1cccc(C2c3[nH]c4ccccc4c3CCN2Cc2ccc3c(c2)CCO3)c1 (stereo not drawn) returned hgDAF12 agonist -3, DAX1 inh-1 0, hcDAF12 agonist 5, DAX1 inh-2 2 and ssDAF12 agonist -1.
For O=C(N=C1N=C2C=CC=CN2Cc2ccccc21)c1ccc(S(=O)(=O)N2CCCC2)cc1 the results were hgDAF12 agonist 8, DAX1 inh-1 2, hcDAF12 agonist 3, DAX1 inh-2 1 and ssDAF12 agonist -2.
For CCC(C)c1ccc(NC(=O)c2cccs2)cc1 (stereo not drawn) the results were hgDAF12 agonist 19*, DAX1 inh-1 0, hcDAF12 agonist 8.2*, DAX1 inh-2 7.2*, ssDAF12 agonist 1.7*, DAX1 conf 19*, SF1 mutant ctr 6.4*, LXR ag 2, hcDAF12 ag 7.8*, hgDAF12 ag 20* and LXRb DAF12 ctr 1.
